Laboratory results: PubChem BioAssay (NCATS)
Records with an inconclusive call do not appear. Activity calls are given as the source filed them. Unless noted, calls follow the shape of the dose curve; as a rule, active = well fitted curve in either direction with a large enough effect (not every such curve was filed as active); inconclusive = small, poorly fitted or top-dose-only effect, or another doubt; inactive = flat fitted curve, though single readings scatter.

Legend:
[1] = target: Lysosomal acid glucosylceramidase (Homo sapiens) (UniProt P04062); assay: Glucocerebrosidase-p2 (AID 348; in the data active = potency below about 10 µM; also: potency is read from the fitted curve at half-maximal effect); details: purified GBA, blue fluorogenic substrate, 40 min
Sequence of Lysosomal acid glucosylceramidase (Homo sapiens) (P04062 whole entry, looked up): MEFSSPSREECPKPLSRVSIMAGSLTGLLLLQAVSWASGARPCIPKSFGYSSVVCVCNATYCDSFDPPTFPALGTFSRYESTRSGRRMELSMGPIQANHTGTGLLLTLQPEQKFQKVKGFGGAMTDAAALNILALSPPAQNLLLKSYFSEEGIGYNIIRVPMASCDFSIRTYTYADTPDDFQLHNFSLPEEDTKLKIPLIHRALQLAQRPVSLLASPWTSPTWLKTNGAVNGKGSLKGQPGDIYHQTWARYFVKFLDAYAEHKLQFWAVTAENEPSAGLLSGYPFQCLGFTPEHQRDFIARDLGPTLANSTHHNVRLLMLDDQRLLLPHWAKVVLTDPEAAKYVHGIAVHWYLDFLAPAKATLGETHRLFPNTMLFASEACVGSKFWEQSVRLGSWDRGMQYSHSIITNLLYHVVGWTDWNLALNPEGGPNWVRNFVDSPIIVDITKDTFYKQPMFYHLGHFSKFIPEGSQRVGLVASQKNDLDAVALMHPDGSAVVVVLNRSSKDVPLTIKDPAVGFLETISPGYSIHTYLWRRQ
Outline: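 Normal human glucocerebrosidase (0.2 nM) with blue fluorogenic substrate (80 uM final) in citrate/phosphate pH 5.9 with 10mM sodium taurocholate, 0.01% tween-20; 40 min RT, NaOH/glycine stop; fluorescence Ex 365/Em 440; AC50 from a titration from 0.6 nM upwards.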

[2] = AP1 Signaling Pathway (AID 357); details: ME-180 AP-1-bla reporter, EGF-induced, beta-lactamase ratio, 5 h; at 7.69 µM (top of the series) unless noted;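 also: ME-180 reporter cells stimulated with EGF at its EC50 level; % is scaled to controls: 0 for no effect and ±100 for the full control effect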
Outline: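 First, ME-180 AP-1-bla cells were cultured overnight at 37 °C in low-serum Opti-MEM. Next, titrated compounds with EC50 EGF were incubated 5 hours. Finally, CCF4 was added for 2.5 hours and the 460/530 nm ratio recorded.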

[3] = Stat Signaling Pathway (AID 446); details: ME-180 (cervical carcinoma) SIE beta-lactamase reporter, IL-6 stimulated, 5 h; at 7.69 µM (top of the series) unless noted;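 also: ME-180 cervical cancer cells given 40 pM IL-6 alongside compound; SIE-controlled beta-lactamase reporter measured as 460/530 nm FRET emission ratio; % is scaled to controls: 0 for no effect and ±100 for the full control effect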
Outline: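 Compound effects on IL-6-induced STAT reporter activity were measured in ME-180 cells. After overnight culture, cells were co-treated with 40 pM IL-6 for 5 hrs before beta-lactamase substrate loading at room temperature.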

[4] = target: Glucocorticoid receptor (Homo sapiens) (UniProt P04150); assay: GR-GFP Redistribution (AID 450;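 active = compounds whose dose series gives a full or clear partial fitted curve of increased nuclear translocation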; also: potency is read from the fitted curve at half-maximal effect); details: U2OS GR-GFP nuclear translocation, laser cytometry, 2 h
Sequence of Glucocorticoid receptor (Homo sapiens) (P04150 whole entry, looked up, the tested form may be a part): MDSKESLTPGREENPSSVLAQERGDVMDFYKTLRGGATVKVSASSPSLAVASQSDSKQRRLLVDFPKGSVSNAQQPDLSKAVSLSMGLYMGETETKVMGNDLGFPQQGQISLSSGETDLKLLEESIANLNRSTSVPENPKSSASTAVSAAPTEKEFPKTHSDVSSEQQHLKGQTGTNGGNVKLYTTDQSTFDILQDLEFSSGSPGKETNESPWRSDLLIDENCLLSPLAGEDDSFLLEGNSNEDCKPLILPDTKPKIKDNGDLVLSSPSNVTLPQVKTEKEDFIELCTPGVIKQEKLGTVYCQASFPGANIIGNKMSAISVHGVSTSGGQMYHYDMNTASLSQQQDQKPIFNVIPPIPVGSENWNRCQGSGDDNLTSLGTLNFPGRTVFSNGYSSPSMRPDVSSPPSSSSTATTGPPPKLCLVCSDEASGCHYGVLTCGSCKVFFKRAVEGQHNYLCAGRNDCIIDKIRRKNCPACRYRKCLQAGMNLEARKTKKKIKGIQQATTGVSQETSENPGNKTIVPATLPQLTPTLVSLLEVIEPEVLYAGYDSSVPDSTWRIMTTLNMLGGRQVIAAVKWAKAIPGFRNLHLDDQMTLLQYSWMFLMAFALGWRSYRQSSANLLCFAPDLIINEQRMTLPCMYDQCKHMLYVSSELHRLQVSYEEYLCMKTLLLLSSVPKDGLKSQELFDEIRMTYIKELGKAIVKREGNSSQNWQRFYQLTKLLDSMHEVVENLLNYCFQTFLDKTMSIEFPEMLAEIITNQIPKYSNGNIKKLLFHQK

[5] = target: Glucocorticoid receptor (Homo sapiens) (UniProt P04150); assay: GR-EFC Redistribution (AID 451; calls by dose curve; also: potency is read from the fitted curve at half-maximal effect); details: CHO-K1 GR-EFC translocation, beta-gal luminescence, 2 h
Outline: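 CHO-K1 cells stably expressing nuclear-localized β-gal enzyme acceptor and GR fused C-terminally to the enzyme donor fragment; ligand-driven nuclear translocation restores β-gal by complementation. Compounds titrated up to 46 uM final, 2 h at 37 °C; luminescence read.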

[6] = target: Mitogen-activated protein kinase 10 (Mus musculus) (UniProt Q61831); assay: JNK3 AlphaScreen Assay (AID 530); details: JNK3 lysate, c-Jun phosphorylation; series mostly up to 11.4 µM;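 also: kinase came from lysate of stimulated human HepG2 cells; signal reports phosphorylation of biotinylated GST-cJun 1-79 at Ser73 with 10 µM ATP; % is scaled to controls: 0 for no effect and ±100 for the full control effect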
Outline: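 Phosphorylation of biotinylated GST-cJun(1-79) at Ser73 is measured by AlphaScreen proximity luminescence. Enzyme is JNK3 in HepG2 lysates activated with interleukin-1beta and tumor necrosis factor alpha; ATP is 10 uM final.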

[7] = target: 3',5'-cyclic-AMP phosphodiesterase 4B (Homo sapiens) (UniProt Q07343); assay: qHTS Assay for Inhibitors of PDE-IV (AID 607; active = well fitted activation curve with a large enough effect in the main read-out, with a control signal flat, not every such curve was filed as active; also: % of control where 0% means no effect); details: HEK293 ACTOne CNG channel cells, membrane potential fluorescence; series mostly up to 22.9 µM
Sequence of 3',5'-cyclic-AMP phosphodiesterase 4B (Homo sapiens) (Q07343 whole entry, looked up): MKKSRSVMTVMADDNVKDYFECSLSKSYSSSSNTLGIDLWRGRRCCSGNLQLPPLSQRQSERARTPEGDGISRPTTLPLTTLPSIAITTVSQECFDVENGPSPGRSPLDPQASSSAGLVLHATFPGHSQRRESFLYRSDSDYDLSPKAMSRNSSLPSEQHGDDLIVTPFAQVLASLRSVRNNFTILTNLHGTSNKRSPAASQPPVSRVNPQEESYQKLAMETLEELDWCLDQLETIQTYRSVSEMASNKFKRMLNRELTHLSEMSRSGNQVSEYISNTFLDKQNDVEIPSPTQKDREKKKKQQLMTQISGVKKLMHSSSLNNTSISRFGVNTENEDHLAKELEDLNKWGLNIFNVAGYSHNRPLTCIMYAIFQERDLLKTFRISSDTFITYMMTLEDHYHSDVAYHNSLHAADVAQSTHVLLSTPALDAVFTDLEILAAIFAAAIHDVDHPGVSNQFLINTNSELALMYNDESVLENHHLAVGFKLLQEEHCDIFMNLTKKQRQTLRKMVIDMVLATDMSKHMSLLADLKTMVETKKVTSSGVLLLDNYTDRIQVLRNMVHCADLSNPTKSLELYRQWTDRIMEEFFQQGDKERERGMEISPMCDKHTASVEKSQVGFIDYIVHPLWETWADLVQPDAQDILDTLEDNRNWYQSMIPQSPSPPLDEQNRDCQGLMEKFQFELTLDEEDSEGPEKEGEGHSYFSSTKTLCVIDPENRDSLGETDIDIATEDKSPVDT
Outline: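 ACTOne HEK293 cells carry a modified cAMP-gated CNG channel and express endogenous PDE4; plated 1000 cells/well, compounds up to 22.9 uM final. Membrane-potential dye fluorescence (ex 535/em 590) was read; parental cells received 10 uM forskolin + 100 uM RO 20-1724.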

Cn1cnc([N+](=O)[O-])c1Sc1nnc(-c2cccnc2)n1C
inactive: Potency [1] > 11.4 µM | activity change, negative = inhibition [2] 19.7% | activity, negative = inhibition [3] 4.54% | Potency [4] > 46 µM | Potency [5] > 9.22 µM | Potency [6] | Potency [7]

Nc1ccccc1N=Nc1c(S(=O)(=O)O)cc2cc(S(=O)(=O)O)cc(O)c2c1O
inactive: Potency [1] > 11.4 µM | activity change, negative = inhibition [2] -8.99% | activity, negative = inhibition [3] -10.2% | Potency [4] > 46 µM | Potency [5] > 9.22 µM | Potency [6] | Potency [7]

O=C(Nc1ccc(-c2cn3ccccc3n2)cc1)c1cc(Br)ccc1O
inactive: Potency [1] > 11.4 µM | activity change, negative = inhibition [2] -0.171% | activity, negative = inhibition [3] -0.935% | Potency [4] > 46 µM | Potency [5] > 9.22 µM | Potency [6] | Potency [7]

NC(Cc1ccccc1)(C(=O)O)C(=O)O
inactive: Potency [1] > 11.4 µM | activity change, negative = inhibition [2] 4.48% | activity, negative = inhibition [3] -6.13% | Potency [4] > 46 µM | Potency [5] > 9.22 µM | Potency [6] | Potency [7]

CN(C)CC[C@@H](C(=O)C(C)(C)C)c1ccccn1
inactive: Potency [1] > 11.4 µM | activity change, negative = inhibition [2] 2.04% | activity, negative = inhibition [3] 1.4% | Potency [4] > 46 µM | Potency [5] > 9.22 µM | Potency [6] | Potency [7]

OC[C@@H]1O[C@H](n2cnc3c(/C=C(\O)c4ccccc4)ncnc32)[C@H](O)[C@@H]1O
inactive: Potency [1] > 11.4 µM | activity change, negative = inhibition [2] -7.91% | activity, negative = inhibition [3] -0.249% | Potency [4] > 46 µM | Potency [5] > 9.22 µM | Potency [6] | Potency [7]

COc1ccc(CC[N@+]2(C)COc3cc4oc(=O)cc(C)c4cc3C2)cc1OC
inactive: Potency [1] 11 µM | activity change, negative = inhibition [2] 10.2% | activity, negative = inhibition [3] 5.96% | Potency [4] > 46 µM | Potency [5] > 9.22 µM | Potency [7]
